# Screening data deposited in PubChem BioAssay by Broad Institute.
# Pf Dd2 growth: P. falciparum Dd2 growth inhibitors, primary screen, SYBR Green fluorescence, single dose replicates. 72 h; stronger effect = lower value. activity change, % at 10 µM. 2.3% of 94,000 active. AID 1159554, 2015; in the data active = activity change below about -80%; inconclusive = no clear call, values can overlap the other calls
# C diff HTS: C. difficile growth inhibitors, primary screen, HTS; Clostridium difficile clinical isolate growth, OD600, 24 h; stronger effect = lower value; growth activity, negative = inhibition, % at 16 µg/mL (by protocol); 0.25% of 86,000 active;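 active = mean growth activity at or below -80% and every replicate also at or below -80%; inconclusive = mean at or below -80% but some replicate above -80%; inactive = mean growth activity above -80%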;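 note: 0% = DMSO wells and -100% = levofloxacin 16 µg/mL wells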
# * hit, by the source's call; ? = inconclusive; . = not tested or not shown; ! = repeats disagree. Most compounds without a hit are left out; they make up all but 2.3% or so of the library.
SMILES,Pf Dd2 growth,C diff HTS
C[C@@H]1CN([C@H](C)CO)C(=O)c2cc(NS(=O)(=O)c3ccc(Cl)cc3)ccc2O[C@@H](C)CCCCO[C@@H]1CN(C)S(=O)(=O)c1cccs1,-68,10
C[C@@H]1CCCCO[C@@H](CN(C)S(=O)(=O)c2ccccc2)[C@H](C)CN([C@H](C)CO)C(=O)c2cc(NC(=O)Cc3ccccc3)ccc2O1,-66,.
C[C@H]1CN([C@@H](C)CO)C(=O)Cc2cc(NC(=O)Nc3cccc4ccccc34)ccc2O[C@H]1CN(C)C,7,-1
C[C@@H]1CCCCO[C@@H](CN(C)CC2CC2)[C@H](C)CN([C@@H](C)CO)C(=O)c2cc(NC(=O)Nc3ccccc3)ccc2O1,2,.
COc1ccc(S(=O)(=O)Nc2ccc3c(c2)CC(=O)N([C@H](C)CO)C[C@@H](C)[C@@H](CN(C)Cc2ccc(C(=O)Nc4ccccc4N)cc2)O3)cc1,-85*,0
CCC(=O)N[C@@H]1CC[C@H](CCNC(=O)Nc2ccc(C(F)(F)F)cc2)O[C@@H]1CO,-27,.
C[C@H](CO)N1C[C@H](C)[C@@H](CN(C)Cc2ccccc2)Oc2c(NC(=O)c3ccc(-c4nccs4)cc3)cccc2C1=O,-6,10
COc1ccc(NC(=O)Nc2ccc3c(c2)C(=O)N([C@H](C)CO)C[C@H](C)[C@@H](CN(C)CC2CC2)OCCCC[C@H](C)O3)cc1,-84*,2
C[C@@H]1CCCCO[C@@H](CN(C)C(=O)Nc2cccc3ccccc23)[C@H](C)CN([C@@H](C)CO)C(=O)c2cc(NC(=O)Nc3ccccc3)ccc2O1,-31,2
C[C@@H]1CN([C@H](C)CO)C(=O)c2cc(NC(=O)C3CCCCC3)ccc2O[C@@H](C)CCCCO[C@@H]1CN(C)C(=O)Nc1cccc2ccccc12,-91*,7
CO[C@H]1CN(C)C(=O)c2cc(NC(=O)c3ccccc3F)ccc2OC[C@H](C)N(C(=O)c2ccccc2F)C[C@@H]1C,-9,.
Cc1noc(C)c1S(=O)(=O)Nc1ccc2c(c1)C(=O)N([C@@H](C)CO)C[C@@H](C)[C@@H](CN(C)C(=O)Nc1cccc3ccccc13)OCCCC[C@H](C)O2,-87*,13
O=C(Nc1ccccc1)N1C[C@@H]2N[C@H](C1)[C@@H]2c1ccc(/C=C/c2ccccc2)cc1,-89*,-97*
N#C[C@H]1[C@@H](c2ccccc2C2=CCCCC2)[C@@H](CO)N1C(=O)Nc1ccccc1F,-21,15
Cc1ccccc1S(=O)(=O)N(C)C[C@H]1OCc2ccccc2-c2ccccc2C(=O)N([C@@H](C)CO)C[C@H]1C,-87*,1
C[C@H]1CN([C@@H](C)CO)S(=O)(=O)c2ccc(/C=C/c3ccccc3)cc2O[C@H]1CN(C)C(=O)NC1CCCC1,-66,-2
CN1C(=O)c2cc(NS(=O)(=O)c3ccc(F)cc3)ccc2OC[C@H]2O[C@H](CC(=O)O)CC[C@H]21,5,2
COCCNC(=O)C[C@H]1C=C[C@@H](NC(=O)NC2CCCC2)[C@H](CO)O1,26,.
Cc1noc(C)c1NC(=O)Nc1ccc2c(c1)C(=O)N([C@@H](C)CO)C[C@@H](C)[C@H](CN(C)C(=O)Nc1cccc3ccccc13)O2,32,.
COc1ccc(CN(C)C[C@@H]2OCCCC[C@H](C)Oc3ccc(NC(=O)Nc4ccc(F)cc4)cc3C(=O)N([C@@H](C)CO)C[C@@H]2C)cc1,?,6
COc1ccccc1S(=O)(=O)N(C)C[C@H]1OCc2ccccc2-c2c(n(C)c3ccccc23)C(=O)N([C@H](C)CO)C[C@@H]1C,-85*,7
Cc1ccc(S(=O)(=O)N(C)C[C@H]2OCCCC[C@H](C)Oc3ccc(NC(=O)Nc4ccc(C(F)(F)F)cc4)cc3C(=O)N([C@@H](C)CO)C[C@H]2C)cc1,-66,1
Cc1ccc(S(=O)(=O)N(C)C[C@H]2OCCCC[C@H](C)Oc3ccc(NS(=O)(=O)c4ccc(Cl)cc4)cc3C(=O)N([C@H](C)CO)C[C@H]2C)cc1,-68,5
C[C@@H]1CCCCO[C@H](CN(C)C(=O)Nc2ccc(C(F)(F)F)cc2)[C@@H](C)CN([C@@H](C)CO)C(=O)c2cc(NS(=O)(=O)c3ccc(F)cc3)ccc2O1,-84*,4
CO[C@H]1CN(C)C(=O)c2cc(NC(=O)Nc3cccc(Cl)c3)ccc2OC[C@@H](C)N(C)C[C@@H]1C,-5,-2
SMILES,Pf Dd2 growth,C diff HTS
C[C@@H]1CN([C@H](C)CO)C(=O)c2cccc(NS(=O)(=O)c3ccc(F)cc3)c2O[C@H]1CN(C)Cc1ccc(C(=O)Nc2ccccc2N)cc1,-68,10
C[C@@H]1CN([C@@H](C)CO)C(=O)c2c(c3ccccc3n2C)-c2ccccc2CO[C@@H]1CN(C)C(=O)Nc1cccc(Cl)c1Cl,-92*,54
C[C@H](CO)N1C[C@H](C)[C@H](CN(C)C(=O)C2CC2)Oc2cc(C#Cc3ccncc3)ccc2S1(=O)=O,-56,.
C[C@H]1CN([C@@H](C)CO)C(=O)CCCn2cc(nn2)CO[C@H]1CN(C)C(=O)Cc1ccccc1,-15,0
COc1ccc2c3c(n(C)c2c1)[C@H](CO)N(C(=O)C1CCOCC1)CC31CN(C(=O)C2CCOCC2)C1,-1,-4
Cc1ccc(S(=O)(=O)N(C)C[C@@H]2OCCCC[C@@H](C)Oc3ccc(NC(=O)Nc4ccccc4)cc3C(=O)N([C@H](C)CO)C[C@@H]2C)cc1,-86*,10
CCCNC(=O)C[C@@H]1CC[C@@H]2[C@H](COC[C@H](O)CN2C(=O)C2CCOCC2)O1,5,.
C[C@@H]1CN([C@@H](C)CO)C(=O)c2cc(NC(=O)c3ccccc3)ccc2O[C@@H](C)CCCCO[C@@H]1CN(C)S(=O)(=O)c1ccccc1,-62,.
C[C@H]1CCCCO[C@H](CN(C)CC2CC2)[C@@H](C)CN([C@@H](C)CO)C(=O)c2cc(NC(=O)Nc3ccc4c(c3)OCO4)ccc2O1,-90*,4
C[C@H](CO)N1C[C@H](C)[C@H](CN(C)CC2CC2)Oc2ccc(NC(=O)Nc3ccccc3)cc2CC1=O,-89*,-4
C[C@H](CO)N1C[C@H](C)[C@H](CN(C)C(=O)Nc2ccccc2)Oc2c(NC(=O)CCCCCC(=O)Nc3ccccc3N)cccc2C1=O,-58,10
COc1cccc(-c2cccc(-c3nc(C(=O)Nc4ccc(-c5ccccc5)cc4)cc4c3[C@@H](CCO)N(S(=O)C(C)(C)C)C4)c2)c1 (stereo not given in full),-84*,-10
CNC[C@H]1Oc2c(cccc2N(C)C)C(=O)N([C@H](C)CO)C[C@H]1C,21,0
C[C@@H]1CCCCO[C@@H](CN(C)S(=O)(=O)c2ccc(F)cc2)[C@@H](C)CN([C@H](C)CO)C(=O)c2cc(NC(=O)Nc3ccc(C(F)(F)F)cc3)ccc2O1,-82*,.
C[C@H](CO)N1C[C@H](C)[C@H](CN(C)S(=O)(=O)c2ccc(Cl)cc2)OCCCC[C@H](C)Oc2ccc(NC(=O)Cc3ccccc3)cc2C1=O,-72,3
CN(C)CCCNC(=O)C[C@H]1CC[C@H]2[C@@H](COC[C@@H](O)CN2CC2CCCCC2)O1,-5,59
CCCNC(=O)N1CC2(CN(S(=O)(=O)c3ccc(OC)cc3)C2)c2c(n(C)c3cc(OC)ccc23)[C@H]1CO,-24,-12
C[C@@H]1CN([C@@H](C)CO)C(=O)c2cc(NC(=O)Cn3cnnn3)ccc2O[C@@H]1CN(C)S(=O)(=O)c1ccccc1,0,-7
COc1ccc2c3c([nH]c2c1)[C@@H](CO)N(Cc1cccc(F)c1)CC31CCN(Cc2ccccn2)CC1,-92*,4
O=C(C[C@H]1CC[C@H]2[C@@H](COC[C@H](O)CN2C(=O)Nc2ccc(Cl)c(Cl)c2)O1)NC1CCC1,.,-92*
